Shown are actives, neighbours in structure and some others; about 6.3% of the full set was active somewhere.
Abs 340nm: compound absorbs light at 340 nm; compound absorbance at 340 nm, fold over control; fold change at 10 µM; 65,000 tested, under 10 active;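 active means at 10 µM dose, initial 340 nm absorbance at least 2 fold that of control wells; inactive means change under 2 fold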;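 further: initial absorbance extrapolated from kinetic A340 decline of NADH oxidation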
NADH coupling: inhibition of NAD/NADH coupling enzymes, library profiling; coupled PK/LDH NADH assays, four targets; IC50, µM (series often up to 10 µM); 0.02% of 65,000 active; AID 774;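 active means single-dose screening hits from any of four coupled enzyme assays that gave an IC50 when retested across doses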;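 further: the DPM-DC format reads NADH fluorescence rather than 340 nm absorbance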
PMK inhibit: blocks S. pneumoniae phosphomevalonate kinase; purified PMK, PK/LDH-coupled NADH absorbance 340 nm; inhibition, % at 10 µM; 0.49% of 65,000 active; AID 539;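 active means top-ranked compounds by inhibition in the single 10 µM screen, taking a fixed number of the strongest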
Autofluor 339: intrinsic fluorescence of library compounds, ex339/em460 – biochemical, MLSMR library, data from DPM-DC assay, artefact control, profiling panel | fluorescence fold increase at 10 µM | 5.5% of 65,000 active | compound autofluorescence, ex339/em460 nm, NADH buffer; active compounds read high; 1 = no-compound wells, NADH background | AID 709;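 active means at 10 µM, mean starting fluorescence two-fold or more over control wells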;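 further: signal is the first read of a kinetic run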
DPM-DC inhibit: S. pneumoniae DPM-DC inhibition; calls only at 10 µM; 0.49% of 65,000 active; purified DPM-DC, PK/LDH coupled NADH fluorescence; AID 556;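 active means the 320 compounds with the highest percent inhibition in the single-dose primary screen, excluding strongly autofluorescent ones, cut at about 32% in these data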;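 further: kinetic rate of NADH fluorescence loss reporting ADP formed by the decarboxylase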
Spn MK inh: S. pneumoniae mevalonate kinase inhibition | purified MK, PK/LDH-coupled NADH absorbance 340 nm | inhibition, % at 10 µM | 0.48% of 65,000 active | AID 555;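 active means ranked among the strongest by inhibition in the single 10 µM screen, a fixed top-ranked set picked for dose follow-up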
Large screens that a line does not name were inactive; [ ] = remark or other dose.

COc1ccc2cc(C(=O)NCc3ccco3)c(=O)oc2c1	Autofluor 339 3.3 (not shown: DPM-DC inhibit)
CCCCNC(=O)Nc1ccnn1C1CCCCC1	none
CC(C)Oc1ccc(/C(O)=C2/C(=O)C(=O)N(CCN(C)C)C2c2ccco2)cc1 (stereo not drawn)	none
O=C(NCCc1ccncc1)Nc1ccccc1Cl	none
O=c1[nH]c2cc3c(cc2cc1CN(CC1CCCO1)S(=O)(=O)c1ccc(Cl)cc1)OCCO3 (stereo not drawn)	Autofluor 339 2.6
O=C(NCc1ccccc1)NC1(C(=O)N2CCOCC2)CCCCC1	none
Cc1cccc(-n2nc3c(c2NC(=O)c2ccc(Br)o2)CSC3)c1	none
CCNc1nc(C)c2cc(Br)c(=O)n(CC)c2n1	Autofluor 339 2.1 (not shown: DPM-DC inhibit)
COc1ccc(C)cc1NCc1cccc(OC)c1OC	Spn MK inh 47
COc1ccc(C(=O)NCCn2ccc3ccccc32)cc1	none
CCC(Oc1ccc2c(c1)C(=O)CC(C)(C)O2)C(=O)NCCN1CCCCCC1 (stereo not drawn)	Autofluor 339 5.03 (not shown: DPM-DC inhibit)
O=C1c2ccccc2NC(c2cccc(F)c2)N1Cc1ccco1 (stereo not drawn)	Autofluor 339 3 (not shown: DPM-DC inhibit)
O=C(CN1CCN(c2ncccn2)CC1)NCCC1=CCCCC1	Spn MK inh 49.0
O=c1oc2cc(OCc3nn[nH]n3)ccc2c2c1CCCC2	Autofluor 339 3.8 (not shown: DPM-DC inhibit)
CCOCC(=O)Nc1ccc(-c2cn3cccnc3n2)cc1	Autofluor 339 5.2 (not shown: DPM-DC inhibit)
O=C(NCCN1CCOCC1)c1ccc2c(c1)N(Cc1ccccc1)CCS2	Autofluor 339 2 (not shown: DPM-DC inhibit)
O=c1[nH]c2cc3c(cc2cc1CN(Cc1nnnn1CC1CCCO1)C1CCCC1)OCO3 (stereo not drawn)	Autofluor 339 2.5
COc1ccccc1N1CCN(CCc2n[nH]c(=S)n2-c2ccccc2)CC1	Spn MK inh 46.0
CCOC(=O)c1cccc(NC(=O)c2cccs2)c1	none
COc1ccc(-n2c(=O)c3c4c(sc3n(CC(=O)NCc3ccco3)c2=O)CCC4)c(OC)c1	Spn MK inh 63
Cc1sc(NC(=O)CSc2nnc(COc3ccccc3)n2C)c(C#N)c1C	Autofluor 339 2.1
COc1ccc(C2Nc3ccccc3C(=O)N2Cc2ccco2)cc1COc1ccc(NC(C)=O)cc1 (stereo not drawn)	Autofluor 339 3.8 (not shown: DPM-DC inhibit)
COc1ccc(CCNS(=O)(=O)c2cccc(C(=O)O)c2)cc1OC	none
CN1CCN(CCCNC(=O)c2ccc3c(c2)N(Cc2ccccc2)CCS3)CC1	Autofluor 339 2.1 (not shown: DPM-DC inhibit)
CC(=O)Nc1nn(C)c2nc3cc(C)ccc3cc12	none
O=C(NCc1ccco1)c1cccc(S(=O)(=O)N2CCCCC2)c1	none
CCc1nc(NC(C)C)c2oc3ccccc3c2n1	none
Cc1ccc(S(=O)(=O)c2c(N)n(/N=C/c3ccco3)c3nc4ccccc4nc23)cc1	Autofluor 339 3.24
Cc1cc(N)n2nc(-c3ccccc3)cc2n1	none
CCCCNC(=O)c1ccc2nc(-c3ccco3)c(-c3ccco3)nc2c1	DPM-DC inhibit active
O=C(O)C1CC=CCC1C(=O)N1CCN(c2nc(-c3ccccc3)c3ccccc3n2)CC1 (stereo not drawn)	none
COc1ccc(-c2nnc3sc(COc4ccccc4)nn23)cc1	none
N#Cc1c(N)nc(N2CCCC2)c(C#N)c1-c1ccc(Cl)cc1	none
c1nc(NC2CCCC2)c2[nH]cnc2n1	none
O=C(NCc1ccccc1)N1CCC(n2cnc3cc(F)ccc32)CC1	none
CC1(C)SC2[C@H](NC(=O)C(NC(=O)N3CCNC3=O)c3ccccc3)C(=O)N2C1C(=O)O (stereo partly drawn)	none
O=C(NCCO)c1nc(NCCO)c2ccccc2n1	none
CCc1c(C)nc2cc(-c3cc(OC)cc(OC)c3)nn2c1N1CCCC1	none
O=C(NCc1ccco1)c1ccc2c(=O)n(CC3CCCO3)c(=S)[nH]c2c1 (stereo not drawn)	none
O=C(NCc1cccnc1)c1ccc2c(=O)n(CCCN3CCCC3=O)c(=S)[nH]c2c1	DPM-DC inhibit active
CC(C)Cn1c(SCc2nnc(-c3cccs3)o2)nc(O)cc1=O	none
O=C(O)[C@@H](c1ccccc1)N1Cc2ccccc2C1=O	Spn MK inh 72.0
COCCCNc1oc(-c2ccccc2F)nc1C#N	Autofluor 339 2.1 (not shown: DPM-DC inhibit)
CCc1ccc(-c2cn3nc(C)c(C)nc3n2)cc1	Autofluor 339 2.3 (not shown: DPM-DC inhibit)
COc1ccccc1-c1nc(C#N)c(N2CCc3ccccc3C2)o1	Autofluor 339 3.91 (not shown: DPM-DC inhibit)
Oc1ccc(-c2n[nH]c(=S)n2Cc2ccccc2)cc1	Spn MK inh active
CCc1cc(=O)oc2cc(OCC(=O)N3CCc4ccccc43)ccc12	Autofluor 339 3.2
O=C(Nc1ccc2c(c1)OCO2)C1CCN(S(=O)(=O)c2cccc3cccnc23)CC1	none
CN(C)c1oc(-c2cccs2)nc1C#N	Autofluor 339 2.4 (not shown: DPM-DC inhibit)
COC(=O)c1cc(OC)c(OC)cc1NC(=O)c1ccoc1C	Autofluor 339 3.33 (not shown: DPM-DC inhibit)
CCCc1cc(=O)oc2c(CN3CCCC3)c(O)c(Cl)cc12	Autofluor 339 2.35 (not shown: DPM-DC inhibit)
Cc1ccc(-c2noc(CCC(=O)NCCN3CCc4ccccc4C3)n2)cc1	PMK inhibit 25.0
CC(C)C(OC(=O)CN1C(=O)COc2ccccc21)C(=O)NC1CCCC1 (stereo not drawn)	DPM-DC inhibit active
COc1ccc(-c2cc(=O)oc3cc(OCc4nn[nH]n4)ccc23)cc1	none
N#Cc1nc(-c2ccco2)oc1NCc1ccco1	Autofluor 339 2.4 (not shown: DPM-DC inhibit)
CCOC(=O)c1ccc(NC2OC(=O)c3ccccc32)cc1 (stereo not drawn)	none
Cc1ccc2[nH]c3c(=O)n(CCCN4CCN(C)CC4)cnc3c2c1	Autofluor 339 2.11
CCOC(=O)N1CCN(C(=O)c2ccc3c(=O)n(Cc4ccc(Cl)cc4)c(=S)[nH]c3c2)CC1	none
CSc1ncccc1C(=O)OCC(=O)NC(=O)NCCC(C)C	none
Cc1ccc2c(c1)N(CCC(=O)NCCCOC(C)C)C(=O)C(C)O2 (stereo not drawn)	none
CCOCC(=O)Nc1c(C(=O)Nc2ccccc2OC)oc2ccccc12	Autofluor 339 5.06 (not shown: DPM-DC inhibit)
O=C1N2c3ccccc3CCc3cccc(c32)C1(O)C(F)(F)F (stereo not drawn)	none
Cc1cc2oc(=O)c3c(c2cc1OC(=O)c1ccco1)CCCC3	none
CC(=O)NC(C)C(=O)OCC(=O)Nc1ccc(Br)cc1 (stereo not drawn)	none
Cc1nn(-c2ccccc2)c2nc(-c3ccco3)cc(C(=O)O)c12	Autofluor 339 2 (not shown: DPM-DC inhibit)
CCN1CCN(Cc2nc3c(c(=O)n(C)c(=O)n3C)n2C(C)C(C)=O)CC1 (stereo not drawn)	none
COc1ccccc1COCC(O)CNCC1(N2CCCCC2)CCCCC1 (stereo not drawn)	Spn MK inh 41
CCCCc1cc(=O)oc2cc(OCC(=O)N(CC)CC)c(Cl)cc12	none
CC(=O)N1c2c(cc(Br)cc2S(=O)(=O)N2CCN(C(=O)c3ccco3)CC2)CC1C (stereo not drawn)	none
Cc1ccc2cc(-c3noc(C(C)(C)C)n3)c(=O)[nH]c2c1	Autofluor 339 3.9
O=C(CSc1ccc2nnc(-c3ccc(F)cc3)n2n1)NCC1CCCO1 (stereo not drawn)	Autofluor 339 2.28

Source: PubChem BioAssay (SRMLSC)
